Source: PubChem
GPT2 inhibitor – GPT2 alanine aminotransferase inhibition. Q8TD30. Recombinant GPT2, coupled pyruvate oxidase/HRP Amplex Red fluorescence. Potency, µM (titrated, usually from 57.7 µM), inactives show at the top dose activity change, negative = inhibition, usual class: inhibitors. 0.25% of 100,000 active; further: on the % scale 0 is the no-effect control and ±100 the full control effect; nearly all actives have a fitted effect of over 60% in size
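Fluorescence of coupled pyruvate oxidase/HRP/Amplex Red system (50uM Amplex, 30 min, dark) reports pyruvate formed by GPT2. Enzyme reaction: 10ng/uL GPT2, 2mM L-alanine, 250uM a-KG, 30 min room temperature, pH 7.5; 50uM AOA control.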
NPR1 antag – human Npr1 receptor antagonism. Potency, µM (series often up to 46.3 µM), without a hit: at the top dose activity change, negative = inhibition, actives largely listed as inhibitors. 1.6% of 76,000 active. HEK293 hNpr1 GloSensor cGMP, ANP-stimulated luminescence. P16066; calls by dose curve; further: on the % scale 0 is the no-effect control and ±100 the full control effect; nearly all actives have a fitted effect of over 60% in size
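Compound pre-incubated 30 min at room temperature on GloSensor-loaded HEK293 cells stably carrying hNpr1 and the pGS-40F cGMP biosensor. Stimulation uses hNppA at 0.1 nM final; luminescence is taken at baseline and 20 min post-agonist.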
HEK cytotox – cytotoxic compounds in HEK 293 cells | Potency, µM (titrated, usually from 115 µM), for the others: at the highest dose activity change, negative = cytotoxicity, most hits filed as inhibitors | AID 1345083 | 6.6% of 94,000 active | HEK 293 viability, ATP luminescence (CellTiter-Glo), 48-72 h; further: on the % scale 0 is the no-effect control and ±100 the full control effect; nearly all actives have a fitted effect of over 60% in size
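Read-out: CellTiter-Glo ATP luminescence. Cells: HEK 293, 250 cells/well. Exposure: 48 or 72 hr, 37 degree Celsius.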
NIH3T3 tox – NIH 3T3 cell cytotoxicity | NIH 3T3 viability, CellTiter-Glo ATP luminescence, 48-72 h | Potency, µM (highest dose often 96.7 µM), without a hit: top-dose activity change, negative = cytotoxicity, usual class: inhibitors | 4.3% of 94,000 active | AID 1345082; further: on the % scale 0 is the no-effect control and ±100 the full control effect; nearly all actives have a fitted effect of over 55% in size
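Luminescent ATP readout (CellTiter-Glo, 10 min RT) after 48 or 72 hr compound exposure of NIH 3T3 cells seeded at 400 cells/well in 1536-well format; quantitative HTS.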
Luciferase inh – Photinus pyralis luciferase inhibition. purified P. pyralis luciferase, luminescence, biochemical. 2.5% of 76,000 active. Potency, µM (highest dose often 115 µM), hits mostly inhibitors. P08659; further: on the % scale 0 is the no-effect control and ±100 the full control effect; nearly all actives have a fitted effect of over 65% in size
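Purified 10nM P. pyralis luciferase with 10uM D-luciferin and 10uM ATP in 50mM Tris acetate pH 7.5, 10mM Mg acetate, 0.01% Tween-20, 0.05% BSA. qHTS titration; luminescence read by CCD imager.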
NPR1 antag cnf – hNpr1 antagonism, confirmation assay; shares compounds with NPR1 antag; Potency, µM (titrated, usually from 57.6 µM), for inactives: top-dose activity change, negative = inhibition, usual class: inhibitors; 76% of 1,400 active; HEK293 hNpr1 cGMP GloSensor luminescence, ANP-stimulated; AID 1347044; calls by dose curve; further: nearly all actives have a fitted effect of over 70% in size
Npr2 selectivity – hNpr2 antagonism, selectivity versus Npr1 | 67% of 1,400 active | Potency, µM (highest dose often 57.6 µM), for the others: at the top dose activity change, negative = inhibition, usual class: inhibitors | shares compounds with NPR1 antag | HEK293 hNpr2 GloSensor cGMP luminescence, CNP-stimulated; calls by dose curve; further: nearly all actives have a fitted effect of over 70% in size
Target sequence (P20594 whole entry, looked up): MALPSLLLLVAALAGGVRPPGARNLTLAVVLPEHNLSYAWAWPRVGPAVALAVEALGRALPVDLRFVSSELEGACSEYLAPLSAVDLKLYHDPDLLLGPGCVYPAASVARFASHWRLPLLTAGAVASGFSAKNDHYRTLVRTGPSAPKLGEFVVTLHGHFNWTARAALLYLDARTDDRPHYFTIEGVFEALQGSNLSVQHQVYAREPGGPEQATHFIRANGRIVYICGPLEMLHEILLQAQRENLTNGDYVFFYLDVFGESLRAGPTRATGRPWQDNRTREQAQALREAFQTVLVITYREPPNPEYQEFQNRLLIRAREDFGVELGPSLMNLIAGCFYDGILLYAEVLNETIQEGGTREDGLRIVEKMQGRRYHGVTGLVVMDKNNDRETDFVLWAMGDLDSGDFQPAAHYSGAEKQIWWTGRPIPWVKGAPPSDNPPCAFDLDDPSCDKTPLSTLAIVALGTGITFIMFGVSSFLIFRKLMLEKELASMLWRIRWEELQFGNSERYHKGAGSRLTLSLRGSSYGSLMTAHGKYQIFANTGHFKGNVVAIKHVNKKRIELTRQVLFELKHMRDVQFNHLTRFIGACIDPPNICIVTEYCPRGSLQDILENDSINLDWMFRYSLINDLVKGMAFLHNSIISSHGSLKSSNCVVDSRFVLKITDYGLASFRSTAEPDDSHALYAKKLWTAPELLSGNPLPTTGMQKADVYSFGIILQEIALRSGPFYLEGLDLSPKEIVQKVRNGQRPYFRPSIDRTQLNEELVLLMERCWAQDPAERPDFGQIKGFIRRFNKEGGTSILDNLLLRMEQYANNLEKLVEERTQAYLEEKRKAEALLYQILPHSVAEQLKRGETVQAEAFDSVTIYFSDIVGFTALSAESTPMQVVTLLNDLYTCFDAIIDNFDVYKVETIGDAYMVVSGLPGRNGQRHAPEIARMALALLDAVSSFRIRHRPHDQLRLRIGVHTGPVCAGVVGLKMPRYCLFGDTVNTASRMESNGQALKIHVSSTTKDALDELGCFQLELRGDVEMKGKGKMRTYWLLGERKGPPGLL
FLuc counter – counter-screen for Npr1 antagonists: firefly luciferase inhibitors. shares compounds with NPR1 antag. purified FLuc enzyme, luminescence, Km substrate. Potency, µM (doses to about 57.6 µM), inactives show top-dose activity change, negative = inhibition, usual class: inhibitors. 0.7% of 1,400 active; further: 0% is about no effect
GloSensor cGMP – control cell line activity, Npr1 antagonist counter-screen | shares compounds with NPR1 antag | HEK293 GloSensor cGMP, SNP-stimulated, luminescence | Potency, µM (top dose mostly 57.6 µM), without a hit: at the highest dose activity change, negative = inhibition, most hits filed as inhibitors | 69% of 1,400 active; calls by dose curve; further: on the % scale 0 is the no-effect control and ±100 the full control effect; nearly all actives have a fitted effect of over 70% in size
Numbers without * were called inactive; i = inactive; ? = inconclusive; / = no result given; [ ] = another dose, or the depositor's remark. Rows were chosen to be rich in hits. Some 10% of all compounds tested hit in one or more screens of this group. Unless noted, the call rests on the fitted dose curve; in most records, active means well fitted curve in the direction sought with a large enough effect; inconclusive means small, poorly fitted or top-dose-only effect, or another doubt; inactive means no such curve, though single readings can be large; an effect the other way counts as inactive or inconclusive. Potency means the concentration at half of the fitted maximal effect.

SMILES	GPT2 inhibitor	NPR1 antag	HEK cytotox	NIH3T3 tox	Luciferase inh	NPR1 antag cnf	Npr2 selectivity	FLuc counter	GloSensor cGMP
Cc1cc(=O)n(CC(=O)NCCCc2ccccc2)c(N2CCc3ccccc3C2)n1	?	?	44.7µM*	?	i	?	?	0.0%	-24.1%
COc1ccc(-c2cc(C(=O)NCCc3cnc[nH]3)c3c(c2)N(C)CCO3)cc1OC	4.2%[88.5 µM]	4.5%[70.6 µM]	-29.0%[172 µM]	?	i	/	/	/	/
COCCNC(=O)[C@H]1C[C@H](Oc2ccccc2)CN1Cc1cccn1C	-16.0%	4.9%	?	-1.4%	i	/	/	/	/
CCC(=O)N1CC(N(Cc2ccccc2)C2CCOCC2)C1	1.5%	/	-7.4%	i	/	/	/	/	/
CCc1cc(=O)n(CC(=O)Nc2ccc3c(c2)OCCO3)c(-c2cccc(F)c2)n1	i	?	?	?	i	?	-27.4%	0.7%	?
c1ccc2ncc(CNC[C@H]3COCc4nc5ccccc5n43)cc2c1	2.5%[88.5 µM]	20µM*	?	?	i	31.4µM*	31.4µM*	0.7%[86.2 µM]	28µM*
CN(Cc1cnc2ccccc2c1)C(=O)c1ccc(CCC(C)(C)O)cc1	?	2.51µM*	39.8µM*	?	i	5.44µM*	6.85µM*	3.1%	3.85µM*
O=C(c1cc(F)ccc1F)N1CCC(n2cc(-c3nc(-c4ccccc4)no3)nn2)C1 (centres undefined)	i	-23.9%	?	?	i	/	/	/	/
FC(F)(F)c1ccc(CN2CCC3(CC2)CC(c2cccnc2)=NO3)cc1	?	2.51µM*	?	?	i	6.85µM*	10.9µM*	2.2%	6.11µM*
O=C1Nc2ccccc2CN(CC2CCOCC2)C12CCNCC2	i	/	i	4.0%	/	/	/	/	/
Cc1nccc(N2CCC(Oc3cnc4c(ccn4CCN[S+](C)(=O)[O-])c3)CC2)n1	3.4%[88.5 µM]	28.2µM*	?	?	i	31.4µM*	35.3µM*	-1.8%[86.2 µM]	25µM*
CC(C)c1noc(CC2CCN(C(=O)c3ccc(F)cc3)CC2)n1	i	?	?	-34.3%	i	?	?	-1.0%	?
O=C(c1ccoc1)N1CCCN(Cc2ccc3c(c2)OCO3)c2ccccc21	-9.4%	/	?	?	/	/	/	/	/
CCOC(=O)C1CCN(C(=O)c2ccc3nnc(-c4cc(C(F)(F)F)cc(C(F)(F)F)c4)n3c2)CC1	i	/	?	-18.3%	/	/	/	/	/
CC(C)CNC(=O)c1cn2cc(-c3ccc(F)cc3)sc2n1	-34.1%[88.5 µM]	/	?	?	/	/	/	/	/
CC(C)c1noc(-c2cn(C3CCCN(C(=O)c4cccc5[nH]ccc45)C3)nn2)n1 (centres undefined)	i	12.6µM*	?	?	i	27.3µM*	?	-17.6%	21.7µM*
C[S+](=O)([O-])c1ccc(-c2cc(C(=O)NCCc3ccc(Cl)cc3)nn3cccc23)cc1	1.0%	/	?	22.4µM*	/	?	?	15.3µM*	?
Cc1nn2c(c1-c1ccccc1[S+](C)(=O)[O-])N(Cc1ccc(C(=O)O)s1)CCC2	-10.0%[88.5 µM]	3.16µM*	?	12.6µM*	i	9.94µM*	28µM*	2.5%[86.2 µM]	4.98µM*
Cc1noc(C)c1-c1cc2c(c(-c3ccccc3)c1)C(=O)N(C)C2	i	28.2µM*	39.8µM*	?	i	28µM*	17.7µM*	0.5%[86.2 µM]	17.7µM*
Cc1ccc(C(=O)NC2CCCN(Cc3ccc(-c4cc(C)cc(C)c4)cc3)C2)cc1 (centres undefined)	-17.7%	/	-19.4%	-18.2%	/	/	/	/	/
COc1nccc(N2CCC(CC(=O)NCc3ccccc3F)CC2)n1	-5.8%	?	?	?	i	?	?	2.6%	?
O=S(=O)(c1ccc2c(c1)CCCC2)N1CCCC(Cn2cnc3cccnc32)C1 (centres undefined)	i	?	?	?	i	24.3µM*	19.3µM*	-1.6%	24.3µM*
COCCn1c(=O)c(C(=O)N2CCN(C(=O)c3ccccc3C)CC2)nc2cccnc21	i	/	3.1%	i	/	/	/	/	/
COc1ccc(OC)c(CN2CCCn3nc(C)c(-c4ccccc4OCc4ccccc4)c32)c1	i	7.08µM*	11.2µM*	8.91µM*	i	13.7µM*	19.3µM*	-1.0%	12.2µM*
COc1ccc(-c2c(C(=O)NCCc3ccccc3F)nc3sccn23)cc1	i	/	?	?	/	/	/	/	/
SMILES	GPT2 inhibitor	NPR1 antag	HEK cytotox	NIH3T3 tox	Luciferase inh	NPR1 antag cnf	Npr2 selectivity	FLuc counter	GloSensor cGMP
O=C(Nc1ccc(Cl)cc1Cl)c1cn2c(n1)CN(C(=O)c1ccccc1)CC2	i	/	?	?	/	21.7µM*	21.7µM*	-9.7%	19.3µM*
CC(C)OC(=O)N1CCC(COc2ccc3c(cnn3CC[S+](C)(=O)[O-])c2)CC1	?	15.8µM*	?	?	i	15.7µM*	22.2µM*	-12.2%[86.2 µM]	14µM*
O=C(c1cccnc1)N1CCOC[C@H](Oc2ccc(C(F)(F)F)cn2)C1	i	1.8%[70.6 µM]	-23.3%[172 µM]	-21.9%[138 µM]	i	/	/	/	/
Cc1cc(=O)n(CC(=O)Nc2ccc(Br)cc2F)c(N2CCc3ccccc3C2)n1	4.7%	?	?	?	i	-29.0%	?	0.4%	-16.0%
CCC(C)NC(=O)N1CC(Oc2ccc(-c3nc(-c4ccccc4)no3)cc2)C1 (centres undefined)	i	1.26µM*	-46.6%	?	i	1.93µM*	3.06µM*	-15.0%	2.17µM*
COc1cccc(C(=O)N2CCCN(c3cc(-c4ccc(Cl)cc4)[nH]n3)CC2)c1OC	?	11.2µM*	?	?	i	19.3µM*	17.2µM*	4.8%	15.3µM*
Cc1cc(C(=O)Cn2cc(C#N)ccc2=O)c(C)n1Cc1ccccc1	i	/	/	/	/	/	/	/	/
